From PubChem
In the library only some 7% were active in any assay of this set; here they are far more common.
NR3A LBD binder: modulates the human NR3A ligand-binding domain; NR3A LBD differential scanning fluorimetry, Tm shift; 0% = protein alone, 100% = glycine-bound protein; 340,000 compounds, 2.5% hits; Tm shift relative to glycine control, % at 25 µM;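 active = melting temperature shift of at least 10% of the positive control shift, at one fixed dose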
proKLK7 act: activators of human kallikrein-7 zymogen. P49862. purified proKLK7, EDANS-DABCYL substrate fluorescence; 100% is mature enzyme control, 0% vehicle. activation, % at 7 µM. 370,000 compounds, 0.9% hits;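 active = activation above the mean of all tested compounds plus 3 SD, computed per campaign excluding outliers beyond control limits, cut at about 13% in these data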
ADAM10 inh: inhibitors of human ADAM10 | recombinant ADAM10, EDANS/DABCYL FRET peptide cleavage, 3 h | inhibition, % at 7 µM | 370,000 compounds, 0.62% hits | AID 720582;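 active = inhibition above a per-campaign cutoff equal to the mean of compounds falling between control-based bounds plus 3 SD, cut at about 20% in these data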
rCAG RNA binder: r(CAG) repeat RNA binding; AID 651821; inhibition, % at 3 µM; TO-PRO-1 dye displacement fluorescence; 370,000 compounds, 1.3% hits;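 active = inhibition above the plate cutoff, the mean of all test compounds on that plate plus 3 SD, cut at about 35% in these data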;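 also: higher means more dye released from RNA so lower well fluorescence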
ADAM17 inh: inhibits human ADAM17 | inhibition, % at 6.95 µM | recombinant ADAM17, EDANS/DABCYL FRET peptide cleavage | 370,000 compounds, 0.83% hits | P78536 | AID 720648;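 active = inhibition above the mean of compounds lying between control limits plus 3 SD, set per campaign, cut at about 8.5% in these data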
AHR activator: activators of human aryl hydrocarbon receptor; activation, % at 5 µM; AHR-responsive luciferase reporter cells, luminescence; 320,000 compounds, 2.5% hits; P35869; in the data active = activation above about 47%
ADAM10 ctr: ADAM10 inhibition, counter-screen for ADAM17 exosite hits. recombinant ADAM10, EDANS/DABCYL FRET peptide cleavage, 3 h. shares compounds with ADAM17 inh. 2,900 compounds, 47% hits. inhibition, % at 6.95 µM;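 active = mean inhibition over the triplicate runs exceeds the activity threshold set in the earlier primary screen, cut at about 20% in these data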
ADAM17 confirm: confirmation of inhibitors of human ADAM17. recombinant ADAM17, EDANS/DABCYL QFRET peptide cleavage. shares compounds with ADAM17 inh. AID 743257. 2,900 compounds, 65% hits. inhibition, % at 6.95 µM;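 active = mean inhibition across replicates above the hit cutoff set in the primary screen, cut at about 8.5% in these data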
Numbers stand for hits; i = inactive; nt = not tested or not shown.

SMILES | NR3A LBD binder | proKLK7 act | ADAM10 inh | rCAG RNA binder | ADAM17 inh | AHR activator | ADAM10 ctr | ADAM17 confirm
O=C(COC(=O)/C=C/c1ccc(Cl)cc1)NC(=O)NCc1ccccc1 | i | i | i | i | 9.9 | i | 26 | 15
Cc1ccc([C@@H]2[C@@H]3C(=O)N(C)C(=O)[C@@H]3[C@]3(C)C(=O)N(Cc4ccc(-c5ccccc5)cc4)CC(=O)N23)o1 | i | i | i | i | i | i | nt | nt
C#CCNC(=O)C[C@H]1C[C@@]2(C(=O)OC)C(=C[C@H](C(C)(C)C)O[C@@H]2C)N(CCC2=CCCCC2)C1=O | nt | i | i | i | i | nt | nt | nt
OCCNc1nc(N2CCCC2)nc(N2CCCC2)n1 | i | i | i | i | i | i | nt | nt
CC1CN(C(=O)COc2ncnc3ccccc23)CC(C)O1 (centres undefined) | i | i | i | i | 9.7 | i | i | i
O=C(CSc1nc2ccccc2o1)NN=C/C=C/c1ccccc1 | nt | i | i | i | 9.5 | nt | i | 15.9
O=C(NC(=S)N1CCCc2ccccc21)c1ccccc1 | i | i | i | i | i | i | nt | nt
CN(C(=O)c1ccc(NC(=O)Cc2cccc(NC(=O)C3CCCN(C(=O)C4CCCC4)C3)c2)cc1)C1CCCC1 (centres undefined) | i | i | i | i | 9.4 | i | i | i
O=S(=O)(c1ccc(Cl)cc1)N1CCCC1c1nc(-c2ccc(Cl)cc2)no1 (centres undefined) | i | i | i | i | 9.8 | i | i | i
Oc1ccccc1CN1CCCC(N2CCN(c3cccc(C(F)(F)F)c3)CC2)C1 (centres undefined) | i | i | i | i | 9.0 | i | 23.7 | 19.3
CCOC(=O)c1c(NC(=O)C2C3C=CC(CC3)C2C(=O)O)sc(C)c1C (centres undefined) | i | i | i | i | 9.1 | i | i | i
COCCn1c(N)c(N(Cc2ccccc2)C(=O)CSCC(=O)Nc2ccc(OC)cc2)c(=O)[nH]c1=O | i | i | i | i | i | i | nt | nt
Cc1ccc(-c2cc(-c3nnc(SCC(=O)N4c5ccccc5Sc5ccc(Cl)cc54)n3N)[nH]n2)cc1 | nt | i | i | i | i | nt | nt | nt
O=C(CN1CCN(c2ccc(O)cc2)CC1)Nc1cc(S(=O)(=O)N2CCCCC2)ccc1Cl | i | i | i | i | 10.3 | i | i | 10.7
CC1(c2nnc(-c3cccc(Cl)c3)o2)CC(c2ccc(F)cc2)=NO1 (centres undefined) | i | i | i | i | 11.5 | i | i | i
O=C(O)CNC(=O)c1ccccc1NC(=O)c1ccco1 | i | i | i | i | i | i | nt | nt
c1ccc(CN=C2NN=C(c3cc4ccccc4o3)CS2)cc1 | i | i | i | i | i | i | nt | nt
O=C(CN1CCN(c2ccc(O)cc2)CC1)Nc1cc(S(=O)(=O)N2CCCC2)ccc1Cl | i | i | i | i | i | i | nt | nt
COc1cccc(NC(=S)N/N=C2/CCCCc3ccccc32)c1 | i | i | i | i | 9.2 | nt | i | i
COc1ccc(/C=C2/NC(=O)N(Cc3ccccc3F)C2=O)cc1OC | i | i | i | i | i | i | nt | nt
NC(=O)[C@H]1CC2(CC(c3cccc(NC(=O)COc4ccc(Cl)cc4)c3)=NO2)CN1C(=O)c1ccccc1C(=O)c1ccccc1 (some centres undefined) | i | i | i | i | 8.7 | i | 24 | 15
O=C(NCc1ccccc1Cl)c1nnc(CS(=O)(=O)c2ccccc2)o1 | i | i | i | i | 10.9 | i | i | i
CCCc1c(C(=O)N/N=C/C2CC=CCC2)nnn1-c1nonc1N (centres undefined) | nt | i | i | i | i | nt | nt | nt
COC(=O)C1=C(C)N(Cc2ccc(Br)cc2)C(=S)NC1c1ccc(F)cc1 (centres undefined) | nt | i | i | i | 9.3 | nt | i | 12
Cc1ccc(OCCn2ccnc2)c(C)c1 | i | i | i | i | i | i | nt | nt
SMILES | NR3A LBD binder | proKLK7 act | ADAM10 inh | rCAG RNA binder | ADAM17 inh | AHR activator | ADAM10 ctr | ADAM17 confirm
C=CC[C@H](CC(=O)N[C@H](CO)Cc1ccccc1)C(=O)N[C@H](COC(=O)[C@@H](CC=C)CC(=O)OC(C)(C)C)Cc1c[nH]c2ccccc12 | i | i | i | i | 13.7 | i | 27.1 | 15.2
COc1ccc(-c2noc(CCC(=O)N3CCN(c4cccc(C)c4C)CC3)n2)cc1 | i | i | i | i | 9.3 | nt | 27 | 16
CCOc1cc(/C=N/NC(=O)COc2ccc(Cl)cc2)ccc1OS(=O)(=O)c1ccccc1 | i | i | i | i | 14 | i | 37 | 17
C#CCNC(=O)C[C@H]1C[C@@]2(C(=O)OC)C(=C[C@H](COCc3ccccc3)O[C@@H]2C)N(Cc2ccc3c(c2)OCO3)C1=O | nt | i | i | i | i | nt | nt | nt
COC(=O)c1cc(S(=O)(=O)N2CCN(c3cccc(C(F)(F)F)c3)CC2)cn1C | nt | i | i | i | i | nt | nt | nt
Cc1cc(NC(=O)Nc2cccc(Cl)c2)no1 | nt | i | i | i | i | nt | nt | nt
Cc1ccc(S(=O)(=O)N2CCOCC2)cc1C(=O)N1C(=O)c2cccc(N)c2C1=O | i | i | i | i | i | i | nt | nt
CCOc1ccc(NS(=O)(=O)c2cc(Cl)ccc2OC)cc1 | i | i | i | i | 12 | i | i | i
O=C(O)CCC(=O)Nc1nc(-c2ccccc2)cs1 | i | i | i | i | i | i | nt | nt
CC(C)=CCc1cc([C@@H]2COc3c(ccc4c3C=CC(C)(C)O4)C2)c(O)cc1O | 26.6 | i | i | i | 12.6 | i | i | i
O=C(CN1C(=O)c2ccccc2S1(=O)=O)Nc1cc(S(=O)(=O)N2CCCCC2)ccc1Cl | i | i | i | i | 10.4 | nt | i | 13.1
CN(C(=O)COC(=O)COc1ccc(N(C)S(=O)(=O)c2ccc(Cl)cc2)cc1)c1ccccc1 | i | i | i | i | 18.4 | nt | i | i
CCN(CC)S(=O)(=O)c1cccc(NC(=O)CCSc2ccc(Cl)cc2)c1 | i | i | i | i | 9.2 | i | 37 | 17
COc1cccc(CNC(=O)CSCc2cnn(-c3ccccc3)c2-n2cccc2)c1 | i | i | i | i | 14 | i | i | i
O=c1[nH][nH]cc1C=NCc1cccc(C(F)(F)F)c1 | i | i | i | i | i | i | nt | nt
CNc1nc(-c2c[nH]c3ccccc23)cs1 | i | i | i | i | i | i | nt | nt
CC(C)CC(=O)c1c(O)cc(O)c2c1OC1=C(C(=O)C(C)(C)C(=O)C1(C)C)C2CC(C)C (centres undefined) | nt | i | i | i | 9.2 | nt | i | i
CC(C)(C)OC(=O)N1CCCC(C(=O)Nc2cccc(C(=O)NCCCc3ccccc3)c2)C1 (centres undefined) | i | i | i | i | 12.0 | nt | i | 10.4
